# Measurements taken from PubChem BioAssay (EPA / NIEHS).
# Records with an inconclusive call do not appear. The source made the active and inactive calls. How the source made its calls: active means hit-call score of the fitted dose curve at least 0.9, where 1 is the maximum; inconclusive means response in the unintended direction; inactive means score below 0.9.
# Tests used:
# [1] = biological target: Retinoic acid receptor RXR-alpha (Homo sapiens) (UniProt P19793); assay: ATG_RXRa_TRANS: Attagene TRANS-FACTORIAL HepG2 Assay for human Retinoid X Receptor alpha (RXRa) (AID 2283012)
# Chain of Retinoic acid receptor RXR-alpha (Homo sapiens) (P19793 whole entry, looked up, the tested form may be a part): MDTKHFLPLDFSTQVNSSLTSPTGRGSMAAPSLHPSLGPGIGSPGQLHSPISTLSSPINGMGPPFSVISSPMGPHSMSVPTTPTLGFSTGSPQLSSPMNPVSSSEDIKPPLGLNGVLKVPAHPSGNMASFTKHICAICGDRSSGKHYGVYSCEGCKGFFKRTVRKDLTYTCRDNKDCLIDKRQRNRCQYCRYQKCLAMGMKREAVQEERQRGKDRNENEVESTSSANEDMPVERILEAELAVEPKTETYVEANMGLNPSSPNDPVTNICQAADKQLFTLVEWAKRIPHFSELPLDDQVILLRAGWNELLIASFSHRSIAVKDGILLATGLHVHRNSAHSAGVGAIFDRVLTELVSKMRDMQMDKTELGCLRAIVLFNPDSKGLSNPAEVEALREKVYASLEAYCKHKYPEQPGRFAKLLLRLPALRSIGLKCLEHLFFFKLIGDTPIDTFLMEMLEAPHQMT
# Outline: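 Measures exogenous chimeric NR-GAL4 activity in transfected HepG2 liver cells after 24 h of dosing. Induced reporter mRNA was detected by RT-PCR with capillary electrophoresis, and gain of signal was analysed against DMSO.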
# [2] = biological target: human Retinoid X Receptor beta (RXRb), RXRB (gene 6257) (UniProt P28702); assay: ATG_RXRb_TRANS: Attagene TRANS-FACTORIAL HepG2 Assay for human Retinoid X Receptor beta (RXRb) (AID 2283013)
# Chain of human Retinoid X Receptor beta (RXRb), RXRB (gene 6257) (P28702 whole entry, looked up, the tested form may be a part): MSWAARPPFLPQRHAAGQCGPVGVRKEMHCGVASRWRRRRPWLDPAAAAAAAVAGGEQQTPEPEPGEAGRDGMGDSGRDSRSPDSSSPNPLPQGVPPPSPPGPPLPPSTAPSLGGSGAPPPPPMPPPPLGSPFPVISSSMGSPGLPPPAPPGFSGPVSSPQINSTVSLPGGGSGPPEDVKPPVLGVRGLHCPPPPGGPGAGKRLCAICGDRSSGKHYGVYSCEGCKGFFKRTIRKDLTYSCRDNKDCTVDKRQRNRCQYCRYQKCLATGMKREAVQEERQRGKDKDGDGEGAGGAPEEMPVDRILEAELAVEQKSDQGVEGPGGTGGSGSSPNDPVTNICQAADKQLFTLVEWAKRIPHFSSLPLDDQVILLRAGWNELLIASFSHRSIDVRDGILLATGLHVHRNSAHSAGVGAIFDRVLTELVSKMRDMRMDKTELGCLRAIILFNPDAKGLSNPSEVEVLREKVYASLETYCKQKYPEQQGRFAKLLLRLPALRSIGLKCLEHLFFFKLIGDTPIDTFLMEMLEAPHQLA
# Outline: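 Chimeric receptor-Gal4 activity was assessed in transiently transfected human HepG2 cells after 24 h exposure. Transcripts from GAL4-UAS reporters were quantified by fluorescent RT-PCR and capillary electrophoresis, with DMSO as negative control and baseline.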
# [3] = biological target: human Thyroid Receptor alpha (THRa1), THRA (gene 7067) (UniProt P10827); assay: ATG_THRa1_TRANS: Attagene TRANS-FACTORIAL HepG2 Assay for human Thyroid Receptor alpha (THRa1) (AID 2283014)
# Chain of human Thyroid Receptor alpha (THRa1), THRA (gene 7067) (P10827 whole entry, looked up, the tested form may be a part): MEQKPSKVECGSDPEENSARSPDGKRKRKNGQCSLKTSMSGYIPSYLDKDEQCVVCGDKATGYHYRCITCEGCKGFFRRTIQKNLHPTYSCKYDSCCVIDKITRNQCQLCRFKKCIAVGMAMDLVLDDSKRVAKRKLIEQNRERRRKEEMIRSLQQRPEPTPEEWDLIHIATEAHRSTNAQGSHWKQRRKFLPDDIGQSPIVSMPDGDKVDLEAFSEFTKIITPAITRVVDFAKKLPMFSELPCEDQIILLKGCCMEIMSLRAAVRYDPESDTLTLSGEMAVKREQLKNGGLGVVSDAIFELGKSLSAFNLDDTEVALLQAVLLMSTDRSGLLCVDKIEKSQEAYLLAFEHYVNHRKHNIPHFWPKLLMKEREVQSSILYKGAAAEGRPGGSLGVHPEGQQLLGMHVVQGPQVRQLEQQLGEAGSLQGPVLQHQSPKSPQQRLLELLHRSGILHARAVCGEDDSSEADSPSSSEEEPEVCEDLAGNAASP
# Outline: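 HepG2 cells transiently transfected with multiplexed GAL4-UAS reporter units for exogenous chimeric THRa1-Gal4; reporter mRNA measured 24 h after dosing by RT-PCR, 6-FAM labelling, HpaI digestion and capillary electrophoresis. Gain-of-signal fitted versus DMSO baseline.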
# [4] = biological target: human Retinoic Acid Receptor beta (RARb), RARB (gene 5915) (UniProt P10826); assay: ATG_RARb_TRANS: Attagene TRANS-FACTORIAL HepG2 Assay for human Retinoic Acid Receptor beta (AID 2283004)
# Chain of human Retinoic Acid Receptor beta (RARb), RARB (gene 5915) (P10826 whole entry, looked up, the tested form may be a part): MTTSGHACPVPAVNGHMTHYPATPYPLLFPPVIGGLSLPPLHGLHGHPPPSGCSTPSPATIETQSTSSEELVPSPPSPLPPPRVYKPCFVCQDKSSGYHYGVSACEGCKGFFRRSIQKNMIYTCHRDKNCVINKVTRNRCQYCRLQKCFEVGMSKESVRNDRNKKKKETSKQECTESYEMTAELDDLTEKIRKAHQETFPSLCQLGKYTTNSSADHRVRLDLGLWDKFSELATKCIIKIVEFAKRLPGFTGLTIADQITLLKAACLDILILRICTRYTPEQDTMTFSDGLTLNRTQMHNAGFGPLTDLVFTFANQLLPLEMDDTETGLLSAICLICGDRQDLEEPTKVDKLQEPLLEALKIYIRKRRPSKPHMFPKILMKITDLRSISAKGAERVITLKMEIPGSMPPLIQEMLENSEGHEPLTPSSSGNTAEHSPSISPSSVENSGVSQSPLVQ
# Outline: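 HepG2 cells transiently transfected with multiplexed GAL4-UAS reporter units expressing chimeric NR–Gal4 fusions; 24 h compound exposure. Reporter mRNA quantified by RT-PCR, 6-FAM labelling, HpaI digestion and capillary electrophoresis; gain-of-signal fitted against DMSO baseline.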
# [5] = biological target: Retinoic acid receptor alpha (Homo sapiens) (UniProt P10276); assay: ATG_RARa_TRANS: Attagene TRANS-FACTORIAL HepG2 Assay for human Retinoic Acid Receptor alpha (RARa) (AID 2283005)
# Chain of Retinoic acid receptor alpha (Homo sapiens) (P10276 whole entry, looked up, the tested form may be a part): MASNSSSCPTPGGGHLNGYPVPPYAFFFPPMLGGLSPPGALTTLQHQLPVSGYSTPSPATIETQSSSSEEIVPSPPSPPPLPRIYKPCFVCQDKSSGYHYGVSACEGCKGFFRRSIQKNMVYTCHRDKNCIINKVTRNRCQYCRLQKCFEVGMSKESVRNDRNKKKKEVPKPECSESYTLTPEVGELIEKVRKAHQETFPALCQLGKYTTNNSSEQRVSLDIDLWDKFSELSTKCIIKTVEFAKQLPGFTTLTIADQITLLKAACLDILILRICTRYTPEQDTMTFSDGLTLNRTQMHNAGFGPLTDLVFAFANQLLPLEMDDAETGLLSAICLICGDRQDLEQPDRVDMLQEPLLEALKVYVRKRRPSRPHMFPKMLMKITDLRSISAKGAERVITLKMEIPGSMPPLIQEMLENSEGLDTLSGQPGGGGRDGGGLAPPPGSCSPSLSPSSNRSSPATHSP
# Outline: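 HepG2 cells transiently transfected with multiple reporter units expressing chimeric RARα-GAL4 fusion, with GAL4-UAS-driven reporters. After 24 h compound exposure, reporter mRNA induction quantified by RT-PCR and capillary electrophoresis with fluorescent labeling; gain-of-signal fitted relative to DMSO control.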
# [6] = biological target: human RAR-related Orphan Receptor beta (RORb), RORB (gene 6096) (UniProt Q92753); assay: ATG_RORb_TRANS: Attagene TRANS-FACTORIAL HepG2 Assay for human RAR-related Orphan Receptor beta (RORb) (AID 2283010)
# Chain of human RAR-related Orphan Receptor beta (RORb), RORB (gene 6096) (Q92753 whole entry, looked up, the tested form may be a part): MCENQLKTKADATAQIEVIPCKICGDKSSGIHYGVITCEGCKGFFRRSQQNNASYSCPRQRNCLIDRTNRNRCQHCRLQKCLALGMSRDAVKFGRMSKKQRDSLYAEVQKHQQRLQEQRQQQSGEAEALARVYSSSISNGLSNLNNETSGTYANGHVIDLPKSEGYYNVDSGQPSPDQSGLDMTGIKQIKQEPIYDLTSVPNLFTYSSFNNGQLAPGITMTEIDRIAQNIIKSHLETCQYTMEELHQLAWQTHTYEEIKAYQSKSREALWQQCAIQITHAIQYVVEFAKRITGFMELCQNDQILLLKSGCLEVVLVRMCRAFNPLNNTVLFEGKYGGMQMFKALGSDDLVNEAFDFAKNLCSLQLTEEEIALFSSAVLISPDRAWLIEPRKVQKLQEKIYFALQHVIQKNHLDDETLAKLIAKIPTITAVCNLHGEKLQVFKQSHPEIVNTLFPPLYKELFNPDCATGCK
# Outline: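 Transfect HepG2 with multiple GAL4-UAS reporter transcription units; dose chemicals for 24 h; isolate RNA, reverse-transcribe and PCR-amplify reporter sequences; label, digest and resolve fragments by capillary electrophoresis; fit increases relative to DMSO.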
# [7] = biological target: Peroxisome proliferator-activated receptor gamma (Homo sapiens) (UniProt P37231); assay: ATG_PPARg_TRANS: Attagene TRANS-FACTORIAL HepG2 Assay for human Peroxisome Proliferator-activated Receptor-gamma (PPARg) (AID 2283007)
# Chain of Peroxisome proliferator-activated receptor gamma (Homo sapiens) (P37231 whole entry, looked up, the tested form may be a part): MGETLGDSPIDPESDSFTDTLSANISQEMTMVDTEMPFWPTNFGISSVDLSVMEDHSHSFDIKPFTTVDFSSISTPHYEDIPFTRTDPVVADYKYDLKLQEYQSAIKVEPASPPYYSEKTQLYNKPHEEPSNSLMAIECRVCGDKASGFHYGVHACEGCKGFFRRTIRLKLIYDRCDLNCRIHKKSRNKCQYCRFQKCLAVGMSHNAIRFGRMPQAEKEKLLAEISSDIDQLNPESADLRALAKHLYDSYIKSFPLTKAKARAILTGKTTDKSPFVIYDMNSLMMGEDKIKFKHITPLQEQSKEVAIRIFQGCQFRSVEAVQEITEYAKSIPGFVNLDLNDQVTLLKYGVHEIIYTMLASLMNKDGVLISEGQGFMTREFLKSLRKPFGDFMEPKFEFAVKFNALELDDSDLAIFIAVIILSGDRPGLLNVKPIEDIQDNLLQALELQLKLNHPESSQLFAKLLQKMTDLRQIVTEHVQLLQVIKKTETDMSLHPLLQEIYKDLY
# Outline: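 A TRANS-format multiplexed reporter assay measures activity of an exogenous chimeric NR-Gal4 protein in HepG2 cells. After 24 h of chemical exposure, reporter transcripts are amplified, fluorescently labelled and sized by capillary electrophoresis, with gain of signal scored against DMSO.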
# [8] = biological target: Nuclear receptor subfamily 1 group I member 2 (Homo sapiens) (UniProt O75469); assay: ATG_PXR_TRANS: Attagene TRANS-FACTORIAL HepG2 Assay for human Pregnane X Receptor (PXR) (AID 2283008)
# Chain of Nuclear receptor subfamily 1 group I member 2 (Homo sapiens) (O75469 whole entry, looked up, the tested form may be a part): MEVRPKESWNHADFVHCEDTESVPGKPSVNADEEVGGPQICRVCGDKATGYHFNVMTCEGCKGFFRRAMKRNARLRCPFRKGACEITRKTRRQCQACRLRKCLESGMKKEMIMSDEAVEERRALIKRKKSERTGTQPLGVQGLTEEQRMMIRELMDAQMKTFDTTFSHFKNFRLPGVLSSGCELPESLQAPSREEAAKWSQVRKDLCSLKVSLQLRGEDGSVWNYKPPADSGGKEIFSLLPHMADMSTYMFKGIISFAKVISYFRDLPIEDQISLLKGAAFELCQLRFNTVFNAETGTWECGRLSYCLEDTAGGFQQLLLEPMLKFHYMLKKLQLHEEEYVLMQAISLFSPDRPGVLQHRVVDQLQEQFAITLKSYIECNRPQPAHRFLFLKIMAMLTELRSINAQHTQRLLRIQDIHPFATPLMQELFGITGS
# Outline: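 Multiplexed TRANS reporter panel in HepG2; this component tracks PXR-Gal4-driven reporter mRNA after 24 h dosing, measured by RT-PCR with capillary electrophoresis fluorescence, fitted against DMSO.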
# [9] = biological target: human Retinoic Acid Receptor gamma (RARg), RARG (gene 5916) (UniProt P13631); assay: ATG_RARg_TRANS: Attagene TRANS-FACTORIAL HepG2 Assay for human Retinoic Acid Receptor gamma (RARg) (AID 2283009)
# Chain of human Retinoic Acid Receptor gamma (RARg), RARG (gene 5916) (P13631 whole entry, looked up, the tested form may be a part): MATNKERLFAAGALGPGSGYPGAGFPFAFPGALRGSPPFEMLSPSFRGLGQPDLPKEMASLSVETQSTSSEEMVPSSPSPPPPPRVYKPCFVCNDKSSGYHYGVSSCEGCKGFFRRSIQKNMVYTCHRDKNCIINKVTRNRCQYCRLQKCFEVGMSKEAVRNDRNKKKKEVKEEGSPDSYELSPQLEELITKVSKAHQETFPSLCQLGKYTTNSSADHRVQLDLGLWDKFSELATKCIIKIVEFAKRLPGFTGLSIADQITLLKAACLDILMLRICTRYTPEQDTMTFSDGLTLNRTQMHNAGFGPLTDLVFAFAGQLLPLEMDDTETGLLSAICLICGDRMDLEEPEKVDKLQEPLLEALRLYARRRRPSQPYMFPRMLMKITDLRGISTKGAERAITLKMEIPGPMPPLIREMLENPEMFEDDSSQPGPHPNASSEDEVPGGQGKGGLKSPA
# Outline: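 TRANS format measured activity of exogenous NR-GAL4 fusion (RARg) in transfected HepG2 liver cells after 24 h dosing. Induced reporter RNA was detected by RT-PCR/capillary electrophoresis fluorescence, analysed in the positive direction against DMSO.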
# [10] = biological target: human Peroxisome Proliferator-activated Receptor delta (PPARd), PPARD (gene 5467) (UniProt Q03181); assay: ATG_PPARd_TRANS: Attagene TRANS-FACTORIAL HepG2 Assay for human Peroxisome Proliferator-activated Receptor delta (PPARd) (AID 2283002)
# Chain of human Peroxisome Proliferator-activated Receptor delta (PPARd), PPARD (gene 5467) (Q03181 whole entry, looked up, the tested form may be a part): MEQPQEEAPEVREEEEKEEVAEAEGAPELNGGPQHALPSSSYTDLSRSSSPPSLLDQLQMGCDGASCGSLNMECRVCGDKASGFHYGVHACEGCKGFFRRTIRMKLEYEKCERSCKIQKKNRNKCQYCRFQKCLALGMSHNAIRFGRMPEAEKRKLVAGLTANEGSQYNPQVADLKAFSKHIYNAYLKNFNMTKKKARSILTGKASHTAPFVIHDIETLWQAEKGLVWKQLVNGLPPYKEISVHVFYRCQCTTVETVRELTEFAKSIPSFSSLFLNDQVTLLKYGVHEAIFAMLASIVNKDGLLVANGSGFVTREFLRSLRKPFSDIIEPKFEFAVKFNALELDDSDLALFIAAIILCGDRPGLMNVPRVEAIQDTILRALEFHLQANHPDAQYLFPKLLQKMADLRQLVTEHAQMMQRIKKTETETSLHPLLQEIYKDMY
# Outline: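 HepG2 cells transiently transfected with multiplexed GAL4-UAS reporter units and exogenous chimeric NR-Gal4 proteins; 24 h compound exposure. Reporter mRNA measured by RT-PCR, 6-FAM labelling, HpaI digestion and capillary electrophoresis; gain of signal versus DMSO.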
# [11] = biological target: human RAR-related Orphan Receptor gamma (RORg), RORC (gene 6097) (UniProt P51449); assay: ATG_RORg_TRANS: Attagene TRANS-FACTORIAL HepG2 Assay for human RAR-related Orphan Receptor gamma (RORg) (AID 2283011)
# Outline: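 Readout: reporter transcript induction (RT-PCR, fluorescent primer extension, capillary electrophoresis) after 24 h compound exposure of transiently transfected HepG2 cells carrying a RORg-Gal4 chimera and GAL4-UAS reporters; DMSO served as baseline, with increasing signal fitted.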
smiles,measurement,setting,value
NNC(=S)NN,outcome,[1],inactive
same,outcome,[2],inactive
same,outcome,[3],inactive
C=C(C)C#N,outcome,[4],inactive
same,outcome,[5],inactive
same,outcome,[6],inactive
same,outcome,[1],inactive
Cl/C=C/Cl,outcome,[6],inactive
same,outcome,[2],inactive
same,outcome,[3],inactive
Fc1ccc(C2(Cn3cncn3)OC2c2ccccc2Cl)cc1 (stereo not given),outcome,[7],inactive
same,AC50,[8],2.24 µM (active)
same,outcome,[9],inactive
same,outcome,[1],inactive
CCOP(OCC)OCC,outcome,[4],inactive
same,outcome,[5],inactive
same,outcome,[8],inactive
same,outcome,[2],inactive
CCOC(=O)CP(=O)(OCC)OCC,outcome,[7],inactive
same,outcome,[8],inactive
same,outcome,[1],inactive
same,outcome,[3],inactive
CC(C)C1CCC(Cc2ccc(Cl)cc2)C1(O)Cn1cncn1 (stereo not given),outcome,[4],inactive
same,outcome,[5],inactive
same,outcome,[7],inactive
same,AC50,[8],1.79 µM (active)
same,outcome,[9],inactive
same,outcome,[1],inactive
same,outcome,[2],inactive
same,outcome,[3],inactive
COc1cccc(C=O)c1,outcome,[4],inactive
same,outcome,[8],inactive
same,outcome,[6],inactive
C=CC(=O)N(C)C,outcome,[10],inactive
same,outcome,[7],inactive
same,outcome,[8],inactive
same,outcome,[1],inactive
same,outcome,[3],inactive
O=C1CCCN1,outcome,[10],inactive
same,outcome,[7],inactive
same,outcome,[1],inactive
CCOC(=O)Nc1cccc(OC(=O)Nc2ccccc2)c1,outcome,[10],inactive
same,outcome,[5],inactive
same,outcome,[7],inactive
same,outcome,[8],inactive
same,outcome,[3],inactive
CCC(C)c1cccc(C(C)CC)c1O (stereo not given),outcome,[10],inactive
same,outcome,[4],inactive
same,outcome,[5],inactive
same,outcome,[7],inactive
same,AC50,[8],4.53 µM (active)
same,outcome,[9],inactive
same,outcome,[1],inactive
same,AC50,[2],26.3 µM (active)
same,outcome,[3],inactive
CC(C)c1cccc(C(C)C)c1O,outcome,[10],inactive
same,outcome,[4],inactive
same,outcome,[5],inactive
same,outcome,[7],inactive
same,AC50,[8],4.74 µM (active)
same,outcome,[9],inactive
same,outcome,[6],inactive
same,outcome,[1],inactive
same,AC50,[2],50.6 µM (active)
same,outcome,[3],inactive
CCCCP(CCCC)CCCC,outcome,[10],inactive
same,AC50,[8],7.21 µM (active)
same,outcome,[6],inactive
same,outcome,[1],inactive
same,outcome,[3],inactive
CC(Br)C(=O)O (stereo not given),outcome,[10],inactive
same,outcome,[4],inactive
same,outcome,[8],inactive
same,outcome,[9],inactive
same,outcome,[1],inactive
N#CCc1ccc(Cl)cc1,outcome,[10],inactive
same,outcome,[7],inactive
same,outcome,[8],inactive
same,outcome,[11],inactive
same,outcome,[1],inactive
same,outcome,[2],inactive
same,outcome,[3],inactive
CC(C)(c1ccc(OCC2CO2)cc1)c1ccc(OCC2CO2)cc1 (stereo not given),outcome,[7],inactive
same,outcome,[8],inactive
same,outcome,[1],inactive
same,outcome,[2],inactive
CCC[CH2][Sn]([Cl])([Cl])[Cl],outcome,[8],inactive
same,outcome,[6],inactive
same,outcome,[3],inactive
CCC1(c2ccc(N)cc2)CCC(=O)NC1=O (stereo not given),outcome,[7],inactive
same,outcome,[8],inactive
same,outcome,[1],inactive
same,outcome,[3],inactive
OCC(O)CCl (stereo not given),outcome,[10],inactive
same,outcome,[7],inactive
same,outcome,[8],inactive
same,outcome,[6],inactive
same,outcome,[1],inactive
Clc1ccc(C2(Cn3cncn3)CC(Br)CO2)c(Cl)c1 (stereo not given),outcome,[10],inactive
same,AC50,[8],0.762 µM (active)
same,outcome,[3],inactive
CC(=O)c1cc(C(C)(C)C)cc2c1CCC2(C)C,outcome,[10],inactive
same,AC50,[8],5.5 µM (active)
same,AC50,[1],3.52 µM (active)
same,AC50,[2],0.446 µM (active)
CCOP(=O)(CN(CCO)CCO)OCC,outcome,[10],inactive
same,outcome,[5],inactive
same,outcome,[7],inactive
same,outcome,[9],inactive
same,outcome,[6],inactive
same,outcome,[2],inactive
same,outcome,[3],inactive
CC(C#N)CCC#N (stereo not given),outcome,[10],inactive
same,outcome,[4],inactive
same,outcome,[8],inactive
same,outcome,[9],inactive
same,outcome,[2],inactive
same,outcome,[3],inactive
CCCCCCCCCl,outcome,[10],inactive
same,outcome,[5],inactive
same,outcome,[8],inactive
same,outcome,[9],inactive
same,outcome,[6],inactive
same,outcome,[1],inactive
same,outcome,[2],inactive
COc1ccc(OC)c(C=O)c1,outcome,[10],inactive
same,outcome,[7],inactive
same,AC50,[8],6.5 µM (active)
same,outcome,[6],inactive
same,outcome,[11],inactive
same,outcome,[2],inactive
same,outcome,[3],inactive
O=C(O)Cc1ccccc1,outcome,[4],inactive
same,outcome,[5],inactive
same,outcome,[7],inactive
same,outcome,[8],inactive
same,outcome,[6],inactive
same,outcome,[1],inactive
same,outcome,[2],inactive
Cc1ccccc1C(=O)Nc1cccc(OC(C)C)c1,outcome,[10],inactive
same,AC50,[8],2.62 µM (active)
same,outcome,[1],inactive
same,outcome,[2],inactive
same,outcome,[3],inactive
Cc1cc(=O)[nH]o1,outcome,[10],inactive
same,outcome,[7],inactive
same,outcome,[8],inactive
same,outcome,[6],inactive
same,outcome,[2],inactive
CC(C)OC(=O)Nc1ccccc1,outcome,[4],inactive
same,outcome,[5],inactive
same,outcome,[7],inactive
same,outcome,[8],inactive
same,outcome,[9],inactive
same,outcome,[3],inactive
ClCc1cccnc1,outcome,[10],inactive
same,outcome,[8],inactive
same,outcome,[6],inactive
same,outcome,[1],inactive
same,outcome,[2],inactive
same,outcome,[3],inactive
CN(C)P(=O)(N(C)C)N(C)C,outcome,[5],inactive
same,outcome,[8],inactive
same,outcome,[3],inactive
CCCCOCCOC(C)=O,outcome,[10],inactive
same,outcome,[7],inactive
same,outcome,[8],inactive
same,outcome,[1],inactive
same,outcome,[2],inactive
same,outcome,[3],inactive
N#Cc1ccccn1,outcome,[6],inactive
CCN(CC)C(=O)Cl,outcome,[10],inactive
same,outcome,[8],inactive
same,outcome,[6],inactive
same,outcome,[2],inactive
